# PubChem BioAssay AID743382 (National Center for Advancing Translational Sciences (NCATS), 2014)
# Calls of active or inactive are those of the source. Calls follow the shape of the full dose curve.
# Assay: qHTS for Inhibitors of PI5P4K: BT474 Cell Proliferation Assay for Probe SAR
# Conditions: CellTiter-Glo ATP luminescence, 72 h
# Excerpt: In addition to finding PI5P, we discovered the type II phosphatidylinositol 5-phosphate 4-kinase (PI5P4K) family (alpha, beta, gamma isoforms) that catalyze the conversion of PI5P to PI(4,5)P2. Alternatively, PI(4,5)P2 can also be synthesized through phosphatidylinositol-4-phosphate (PI4P) by the type I phosphatidylinositol 4-phosphate 5-kinases (PI4P5K). These PI5P4K enzymes therefore represent one way by which cells can regulate endogenous PI5P levels and play important roles in insulin signaling and in stress responses. […] A qHTS PI5P4K-alpha ADP-Glo assay was developed to identify specific modulators of human PI5P4K, phosphatidylinositol-5-phosphate 4-kinase (Type II PIPK). […]
# BT474 cells were cultured in DMEM with 10% FBS and plated in 1536-well white solid-bottom tissue-culture treated plates at a density of 500 cells per 5 microL well. […] After 72 hours of incubation at 37 degrees C 5% CO2 the level of ATo was measured using the Cell Titer Glo luciferase-coupled ATP detection system from Promega. This assays monitors cells by quantitating the amount of ATP present by luciferase, which in the presence of ATP converts pro-luciferin into the luminescent luciferin product. A compound that inhibits cell proliferation would result in a decrease in luminescence. […] The luminescence was read on a Viewlux (Perkin Elmer) plate reader.
row,Compound,Potency
1,O=C1Nc2ccc(C(=O)c3ccco3)cc2/C1=C/c1cc(Cl)c(O)c(Cl)c1,10.5 µM (active)
